Screening results (PubChem BioAssay)
Shown are actives, neighbours in structure and some others; about 8.3% of the full set was active somewhere.
FBPA Giardia inh: inhibitors of Giardia lamblia fructose-1,6-bisphosphate aldolase. A8B2U2. purified Giardia FBPA. Potency, µM (highest dose often 59.6 µM), for the others: at the highest dose activity, negative = inhibition, actives largely listed as inhibitors. 290,000 compounds, 0.71% hits. AID 2451; also: potency is read from the fitted curve at half-maximal effect; nearly all actives have a fitted effect of over 55% in size
Target sequence (A8B2U2 whole entry, looked up): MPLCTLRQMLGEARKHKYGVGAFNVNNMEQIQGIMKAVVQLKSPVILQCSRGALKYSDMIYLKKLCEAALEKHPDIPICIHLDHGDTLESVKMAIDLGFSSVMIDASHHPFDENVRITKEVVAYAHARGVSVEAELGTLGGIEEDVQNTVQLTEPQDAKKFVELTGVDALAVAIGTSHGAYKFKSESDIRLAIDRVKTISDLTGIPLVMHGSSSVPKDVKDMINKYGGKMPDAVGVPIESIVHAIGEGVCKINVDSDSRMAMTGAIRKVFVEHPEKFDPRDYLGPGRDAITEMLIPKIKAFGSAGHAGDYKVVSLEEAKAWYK
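40 nM FBPA preincubated 10 min at RT with compound (up to 57.5 uM final), then substrate plus GAPDH/TPI/NAD/arsenate coupling and diaphorase/resazurin added. Fluorescence read after 20 min at RT, 525/598 nm.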
Lassa entry inh: blocks Lassa virus binding to or entry into cells | Lassa virus pseudotype entry inhibition, cell reporter | Potency, µM (titrated, usually from 37.9 µM), for the others: top-dose activity change, negative = inhibition, most hits filed as inhibitors | 300,000 compounds, 1.2% hits; calls by dose curve; tested in HEK293 cells; also: potency is read from the fitted curve at half-maximal effect; nearly all actives have a fitted effect of over 50% in size
FMDV inh: foot and mouth disease virus antiviral activity; Potency, µM (top dose mostly 57.9 µM), for inactives: at the highest dose activity change, negative = inhibition, actives largely listed as inhibitors; FMDV antiviral cell-based qHTS; 410,000 compounds, 1.2% hits; calls by dose curve; tested in HEK293T cells; also: read-out not given here; potency is read from the fitted curve at half-maximal effect; nearly all actives have a fitted effect of over 45% in size
HCV inh: blocks hepatitis C virus. 340,000 compounds, 3.4% hits. AID 651820. Huh7.5.1 HCVcc-Cre infection, luciferase reporter, 44 h. Potency, µM (doses to about 41.8 µM), for the others: at the highest dose activity change, negative = inhibition, hits mostly inhibitors; also: potency is read from the fitted curve at half-maximal effect
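Compounds are dispensed onto cells plated 4 h earlier at 1,000 per well, with HCVcc-Cre virus (about 0.5 moi) added next. Following 44 h of culture, luminescent signal is measured for 15 sec after 15 min with substrate at room temperature.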
HCMV antiviral: human cytomegalovirus inhibition. 410,000 compounds, 4.5% hits. activity change, negative = inhibition, % at 57.5 µM. HFF cells, HCMV-luciferase reporter, 72 h; active compounds read low; in the data active = activity change below about -60%; inconclusive = no clear call, values can overlap the other calls; inactive = above about -39%
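Cell-based, HFFs, 1000 cells/well, 16 h 37C; cpds in DMSO + HCMV-luc, MOI 1 PFU/cell; 72 h 37C; OneGlo luminescence after 5 min RT; norm. to buffer vs Salinomycin 10uM.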
Marburg entry inh: inhibitors of Marburg virus binding or cell entry; Marburg virus pseudotyped entry inhibition, cell reporter; Potency, µM (doses to about 37.8 µM), inactives show at the highest dose activity change, negative = inhibition, actives largely listed as inhibitors; 300,000 compounds, 1.8% hits; calls by dose curve; tested in HEK293 cells; also: potency is read from the fitted curve at half-maximal effect
The depositor's hits bear a star; ? = inconclusive; · = no result shown; ! = not confirmed by another sample; [ ] = remark or other dose. Unless noted, calls follow the shape of the dose curve; as a rule, active = well fitted curve in the direction sought with a large enough effect; inconclusive = small, poorly fitted or top-dose-only effect, or another doubt; inactive = no such curve, though single readings can be large; an effect the other way counts as inactive or inconclusive. % is scaled to controls: 0 for no effect and ±100 for the full control effect.

SMILES	FBPA Giardia inh	Lassa entry inh	FMDV inh	HCV inh	HCMV antiviral	Marburg entry inh
COc1cc2c(cc1OC)C(COc1ccc3c(C)cc(=O)oc3c1)N(C(=O)c1cccc(OC)c1OC)CC2 (centres undefined)	·	2.8µM*	-30%	·	10	-5%[46.1 µM]
CCOC(=O)C1=C(C)NC(=O)NC1c1ccc2c(c1)OCO2 (centres undefined)	7%	5%	-20%	-2%	5	7%[46.1 µM]
CCOC(=O)c1sc(NC(=O)C2c3ccccc3Oc3ccccc32)c(C(=O)OCC)c1C	·	-3%[46.1 µM]	0%	·	3	-17%[46.1 µM]
OC(CNCc1ccco1)Cn1c2ccccc2c2ccccc21 (centres undefined)	5%	?	-7%	?	56	16µM*
O=C(c1cc2ccc3cccnc3c2[nH]1)N1CCN(c2cccc(Cl)c2)CC1	·	5%[46.1 µM]	?	·	-24	·
O=C1NCCOC(=O)[C@H](Cc2ccc(F)cc2)C/C=C\C[C@H]1CC(=O)N(CCO)Cc1ccccc1	·	·	?	?	-18	·
COc1nc(OC)nc(Oc2ccc(Cl)cc2[N+](=O)[O-])n1	6%	-3%	-17%	?	19	-2%
Cc1ccc(OCC(=O)Nc2ccc(S(=O)(=O)N3CCCCC3)cc2)c([N+](=O)[O-])n1	-5%	-4%[46.1 µM]	-24%	-20%	-5	-12%[46.1 µM]
CCCCCCN1CCN(C2CN(Cc3cn(Cc4ccc(C(F)(F)F)cc4)nn3)S(=O)(=O)C2)CC1 (centres undefined)	·	·	·	·	-35	?
COc1cc(NS(=O)(=O)c2ccc([N+](=O)[O-])cc2)c2ncccc2c1	18µM*	·	·	·	·	·
O=C(NCc1ccncc1)c1cccc(S(=O)(=O)N2CCc3ccccc32)c1	·	·	?	11µM*	?	·
CC(=NNC(=S)N1CC2CCC(CC2)C1)c1ccncn1	·	0.32µM*	0%	0.32µM*	-98*	?
OCC1(Cc2ccccc2C(F)(F)F)CCN(Cc2ccc3c(c2)CCO3)CC1	4%	-5%[46.1 µM]	1%	9%	-76*	?
COc1cccc2cc(C(=O)NCCc3c(C)[nH]c4ccc(Br)cc34)c(=O)oc12	·	?	-22%	·	-12	-5%[46.1 µM]
COc1cccc2c1C(=O)c1c(O)c3c(c(O)c1C2=O)CC(O)(C(C)=O)CC3OC1CC(N(C)C)C(O)C(C)O1 (centres undefined)	·	?	1%	0.56µM*	-98*	?
CCn1cnc2sc(C(=O)N(Cc3ccc(N(C)C)cc3)Cc3ccco3)c(C)c2c1=O	-1%	?	-17%	-6%	-18	5µM*
CCOC(=O)c1cc(OC(=O)c2cc(OC)cc(OC)c2)n(-c2ccccc2)n1	·	3%[46.1 µM]	2%	·	-12	17%[46.1 µM]
COc1ccc(CC(=O)Nc2cccc(S(=O)(=O)N3CCOCC3)c2)cc1OC	·	·	?	3.5µM*	-66*	·
COc1cccc(NC(=O)CN2C(=O)c3cccc4cccc2c34)c1	·	31%[46.1 µM]	-6%	·	0	?
O=C(CCN1C(=O)/C(=C/c2ccc(F)cc2)SC1=S)N[C@@H](CO)Cc1ccccc1	7%	·	0%	?	-64*	·
COc1ccc(NC(=O)CN2C(=O)/C(=C3\SC(=S)N(C4CCS(=O)(=O)C4)C3=O)c3ccccc32)cc1 (centres undefined)	-25%	-22%[46.1 µM]	?	-9%	-4	?
COc1ccc(CNC(=O)c2nc(S(=O)(=O)Cc3ccccc3)ncc2Cl)cc1	·	?	22µM*	?	-95*	-7%[46.1 µM]
Cc1ccc(C(=O)Nc2ccc(C)c(S(=O)(=O)Nc3ccccc3Cl)c2)s1	-1%	5.2µM*	-30%	10µM*	?	-29%
O=C(Cn1c(=O)c2cccn2c2ccccc21)Nc1cc(F)ccc1F	·	?	6%	11µM*	4	·
COc1ccc2c(c1)O[C@@H](c1ccc3c(c1)OCO3)[C@H](OC(=O)NCCOc1ccccc1)C2=O	-1%	·	·	·	·	45%[14.2 µM]
SMILES	FBPA Giardia inh	Lassa entry inh	FMDV inh	HCV inh	HCMV antiviral	Marburg entry inh
CC(=O)c1cn(CC(=O)Nc2ccccc2Cl)c2ccccc12	5%	·	?	11µM*	-38	·
COCC1CCCCN1C(=O)c1ccc2oc(CCc3ccccc3)nc2c1 (centres undefined)	5%	0%	7%	·	33	?
O=C1CCC[C@H]2[C@@H](Cc3ccccc3)[C@H](NCc3ccccc3)CC[C@]23CCCN13	·	·	·	·	-9	·
CC12CCC(=O)N1C(C(=O)Nc1cc(Cl)ccc1N1CCCC1)CS2 (centres undefined)	·	9%	-20%	8.9µM*	0	?
Clc1ccc(CNc2nc(CN3CCOCC3)nc3scc(-c4ccccc4)c23)cc1	1%	?	14µM*	?	-21	20µM*
COc1cc(Cl)cc(/C=N\NC(=O)c2ccc3c(c2)OCO3)c1O	·	·	-6%	·	-60*	·
CC1Cc2cc(-c3csc(NC(=O)Cc4cccs4)n3)ccc2N1S(C)(=O)=O (centres undefined)	-8%	?	5.6µM*	6.3µM*	-100*	?
COc1ccc(C(C[N+](=O)[O-])c2c(C)[nH]n(-c3ccccc3)c2=O)cc1 (centres undefined)	?	4%	-1%	-9%	-103*	-10%[46.1 µM]
CSc1ccccc1NC(=O)COC(=O)CCc1ccccc1	17%	5%	5%	8%	-62*	6%[46.1 µM]
Cc1nn(S(=O)(=O)c2cccs2)c(C)c1Sc1ccc([N+](=O)[O-])cc1	-3%	?	14µM*	10µM*	-84*	-13%[46.1 µM]
O=C(NCc1ccc(Cl)cc1)NC1COc2ccccc2C1 (centres undefined)	·	-1%[46.1 µM]	-3%	·	-10	·
COC(=O)C1[C@H]2[C@@H]3[C@H](c4ccc(C)o4)Nc4ccc(Cl)cc4[C@@H]3N(C(=O)OC(C)(C)C)[C@@H]12 (some centres undefined)	·	·	·	·	-36	·
COc1ccc(CNC(=O)c2cc3cc(OC)ccc3oc2=O)cc1	17%	?	-15%	?	-104*!	?
CCNC(=O)/C(C#N)=C/c1c(N2CCOCC2)nc2ccccn2c1=O	1%	3%	2%	-3%	-1	?
O=C(NC(CC1=CCCCC1)c1ccccc1)C(F)(F)F (centres undefined)	·	?	·	·	·	59%[14.2 µM]
COc1ccc(C(=O)Nc2ccc(S(=O)(=O)N3CCc4ccccc43)cc2)cc1	·	13µM*	?	11µM*	-90*	?
O=C(CN1C(=O)COc2ccccc21)NCCCN1CCN(Cc2ccccc2)CC1	1%	3%	·	0%	·	?
O=C(NCc1ccccc1Br)c1ccc2c(c1)nc1n2CCOC1	·	-16%[46.1 µM]	22%	·	23	·
Cc1ccc2oc(=O)n(Cc3ccccc3OC(C)C)c2c1	23%	29%	0%	-1%	-19	-12%
COc1ccc(S(=O)(=O)Nc2ccc3oc4c(c3c2)C(=O)CC(C)(C)C4)cc1	·	?	-4%	·	-10	10%[46.1 µM]
O=[N+]([O-])/C=C/c1cn(Cc2ccc(F)cc2)c2ccccc12	-3%	?	?	8.9µM*	?	7.3µM*
CC[C@H](C)[C@H]1O[C@]2(C=C[C@@H]1C)C[C@@H]1C[C@@H](C/C=C(\C)[C@@H](O[C@H]3C[C@H](OC)[C@@H](O[C@H]4C[C@H](OC)[C@@H](O)[C@H](C)O4)[C@H](C)O3)[C@@H](C)/C=C/C=C3\CO[C@@H]4[C@H](O)C(C)=C[C@@H](C(=O)O1)[C@]34O)O2	·	·	0%	·	·	·
